Among the data in PubChem BioAssay (Tox21) are Potency and outcome values, retold here.

A short description of assay [1]: Nuclear factor erythroid 2-related factor 2/antioxidant responsive element (Nrf2/ARE) small molecule agonists: qHTS cell viability counter screen in human keratinocytes (AID 1919968; active = well fitted curve in the direction sought with a large enough effect in the repeat runs; an effect the other way counts as inactive or inconclusive; also: nearly all actives have a fitted effect of over 55% in size; also: potency is read from the fitted curve at half-maximal effect). The essentials:
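After a 5 h attachment period, ARE-reporter keratinocytes were dosed with compounds in DMSO and then cultured 23 h at 37 C. Cell viability came from CellTiter-Fluor signal read after a further 1 h.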
For orientation: qHTS replaces the single test concentration by a dilution series.

The nature of assay [2]: Nuclear factor erythroid 2-related factor 2/antioxidant responsive element (Nrf2/ARE) small molecule agonists: luciferase reporter gene qHTS assay in human keratinocytes (AID 1919969). Also: nearly all actives have a fitted effect of over 35% in size. Also: potency is read from the fitted curve at half-maximal effect.
The target in assay [3] is Gonadotropin-releasing hormone receptor (Homo sapiens) (UniProt P30968). In words: Human gonadotropin-releasing hormone receptor (GnRHR) small molecule agonists, calcium flux assay in GnRHR-HEK293 cells (AID 1920063). Also: nearly all actives have a fitted effect of over 35% in size. The essentials:
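We seeded human GnRHR-expressing HEK293 cells for 18 hours, loaded them with calcium dye for an hour at 37 C, added test compounds, and recorded fluorescence intensity kinetically for three minutes.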
A general note: Calcium flux is commonly read through the fluorescence of an indicator in the cells.

The target in assay [4] is KiSS-1 receptor (Homo sapiens) (UniProt Q969F8). In words: Human kisspeptin (KISS1R) small molecule agonists, calcium flux assay in KISS1R-HEK293 cells (AID 1920064; active = well fitted curve in the direction sought with a large enough effect in the repeat runs; an effect the other way counts as inactive or inconclusive). The essentials: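 Kinetic calcium assay, 1 s sampling over 3 min at Ex/Em 480/540, in HEK293 cells engineered with human KISS1R; compounds delivered in DMSO after 1 h dye loading.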
Sequence of KiSS-1 receptor (Homo sapiens) (Q969F8 whole entry, looked up): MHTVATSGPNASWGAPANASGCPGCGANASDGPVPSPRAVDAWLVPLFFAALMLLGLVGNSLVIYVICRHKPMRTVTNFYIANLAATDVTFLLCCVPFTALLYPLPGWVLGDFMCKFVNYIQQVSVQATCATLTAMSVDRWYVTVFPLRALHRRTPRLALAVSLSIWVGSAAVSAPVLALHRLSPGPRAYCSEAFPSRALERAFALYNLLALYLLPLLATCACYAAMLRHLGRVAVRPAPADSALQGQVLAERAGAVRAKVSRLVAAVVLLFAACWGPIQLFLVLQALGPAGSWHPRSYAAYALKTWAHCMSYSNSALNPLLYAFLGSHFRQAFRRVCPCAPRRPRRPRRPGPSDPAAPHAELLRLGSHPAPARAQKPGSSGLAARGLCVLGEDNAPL
Assay [5] can be described thus: G protein-coupled receptor (GPCR) small molecule agonists, calcium flux assay: HEK293 wild type cell line counter screen (AID 1920065). A digest of the protocol: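 Calcium-sensitive dye, loaded 1 h at 37 C into cells cultured 18 h, reports compound-evoked calcium release as fluorescence (Ex/Em 480/540), measured over 3 min. Agonist mode; 15-point titrations, triplicate.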

Assay [6] can be described thus: p53 small molecule agonists, cell-based qHTS assay with human liver microsomes (AID 1963577). The essentials:
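p53RE-bla reporter cells were pre-incubated 5 h at 37 C, then treated with compounds plus human liver microsomes (0.5 mg/mL final) and NADPH (0.5 mg/mL final) for 16 h at 37 C. Beta-lactamase activity was read by LiveBLAzer fluorescence after 2 h at room temperature.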

Assay [7] can be described thus: p53 small molecule agonists, cell-based qHTS assay with rat liver microsomes (AID 1963578). A digest of the protocol: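 p53RE-bla cells were exposed to compounds together with rat liver microsomes (0.5 mg/mL final) and NADPH (0.5 mg/mL final) for 16 h at 37 C, then read by LiveBLAzer beta-lactamase fluorescence after 2 h at room temperature.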
Assay [8] is described as follows: p53 small molecule agonists, cell-based qHTS assay with human liver microsomes: qHTS cell viability counter screen (AID 1963579). Also: nearly all actives have a fitted effect of over 45% in size. Also: potency is read from the fitted curve at half-maximal effect. The essentials: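 p53RE-bla cells (4,000/well) were pre-incubated 5 h at 37 C, then given compounds in DMSO plus human liver microsomes (0.5 mg/mL final) and NADPH (0.5 mg/mL final) for 16 h at 37 C. Viability was read by CellTiter-Glo luminescence.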

Assay [9] can be described thus: p53 small molecule agonists, cell-based qHTS assay with rat liver microsomes: qHTS cell viability counter screen (AID 1963580). Also: nearly all actives have a fitted effect of over 45% in size. Also: potency is read from the fitted curve at half-maximal effect. The essentials:
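p53RE-bla HCT-116 cells were exposed 16 h at 37 C to compounds with rat liver microsomes (0.5 mg/mL) and NADPH (0.5 mg/mL). Viability was measured in the same wells as ATP content by CellTiter-Glo luminescence.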

Assay [10] in a line: p53 small molecule agonists, cell-based qHTS assay: qHTS cell viability counter screen (AID 1963581). Also: nearly all actives have a fitted effect of over 45% in size. The essentials: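 Following 5 h attachment, HCT-116 p53RE-bla cells took up compound for 16 h at 37 C; the reporter was read with B/G FRET substrate (2 h RT), and viability then via CellTiter-Glo ATP luminescence.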
Assay [11] has as its target 5-hydroxytryptamine receptor 2A (Homo sapiens) (UniProt P28223). In words: 5-hydroxytryptamine receptor 2A (HTR2A) small molecule antagonists, cell-based qHTS assay (AID 1963586). Also: nearly all actives have a fitted effect of over 45% in size. The essentials:
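Antagonist-mode intracellular calcium assay: DOI (4 nM) added after 5 min compound pre-incubation at room temperature to dye-loaded HTR2A-CHO cells. Fluorescence followed for 3 min, sampled every second.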

For assay [12] the target is unchanged. The assay is described as follows: 5-hydroxytryptamine receptor 2A (HTR2A) small molecule agonists, cell-based qHTS assay (AID 1963587). Also: nearly all actives have a fitted effect of over 30% in size. A digest of the protocol:
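CHO cells stably expressing human HTR2A, plated 18 h, loaded with calcium dye 1 h at 37 C. Agonist mode: compounds added and intracellular calcium fluorescence recorded kinetically for 2 min at 1 sec intervals.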

The target of assay [13] is Muscarinic acetylcholine receptor M1 (Homo sapiens) (UniProt P11229). The assay is described as follows: Cholinergic receptor muscarinic 1 (CHRM1) small molecule agonists, cell-based qHTS assay (AID 1963589). Also: nearly all actives have a fitted effect of over 35% in size. A digest of the protocol: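 Measures agonist-induced intracellular calcium rise. Stable human CHRM1 CHO line, 1 h dye load at 37 C, compounds from DMSO, kinetic fluorescence read.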
Sequence of Muscarinic acetylcholine receptor M1 (Homo sapiens) (P11229 whole entry, looked up): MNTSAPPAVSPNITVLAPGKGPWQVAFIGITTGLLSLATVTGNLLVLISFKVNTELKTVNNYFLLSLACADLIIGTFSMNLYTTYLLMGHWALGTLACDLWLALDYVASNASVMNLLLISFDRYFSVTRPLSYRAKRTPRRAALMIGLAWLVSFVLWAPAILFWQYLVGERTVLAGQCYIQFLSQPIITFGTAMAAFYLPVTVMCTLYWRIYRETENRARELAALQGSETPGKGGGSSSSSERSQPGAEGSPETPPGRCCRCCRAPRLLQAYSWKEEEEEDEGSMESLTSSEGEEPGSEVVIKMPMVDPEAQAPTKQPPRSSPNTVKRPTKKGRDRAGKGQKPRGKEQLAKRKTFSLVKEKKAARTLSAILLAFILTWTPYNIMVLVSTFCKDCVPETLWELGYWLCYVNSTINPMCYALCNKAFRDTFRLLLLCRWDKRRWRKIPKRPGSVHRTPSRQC

A short description of assay [14]: cAMP Responsive Elements (CRE) small molecule agonists, cell-based qHTS assay (AID 1963590). A digest of the protocol:
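A CRE-responsive beta-lactamase reporter in HEK 293T cells was used. Treatment ran 3 h at 37 C; detection used LiveBLAzer B/G FRET substrate for 2 h at room temperature.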

Assay [15] in a line: cAMP Responsive Elements (CRE) small molecule antagonists, cell-based qHTS assay (AID 1963591; active = well fitted inhibition curve with a large enough effect in the signal ratio in the repeat runs, not every such curve was filed as active; the % refers to the signal ratio). A digest of the protocol:
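HEK293T cells carrying a CRE-driven beta-lactamase reporter receive compound and NKH477 (0.25 uM final) for 3 h. Fluorescence from LiveBLAzer B/G FRET substrate is read after 2 h at room temperature.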

Assay [16] concerns the target Beta-2 adrenergic receptor (Homo sapiens) (UniProt P07550). In words: Adrenergic beta2 receptor (ADRB2) small molecule antagonists, cell-based qHTS assay (AID 1963592). Also: series mostly up to about 92 µM; nearly all actives have a fitted effect of over 50% in size. The essentials:
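Cells (CHO, stable ADRB2 overexpression) incubated 18-20hr at 37C; compounds added from DMSO; agonist mix (1nM isoproterenol, 100uM IBMX, 25uM Ro-20-1724) added; 0.5hr RT; d2-cAMP and anti-cAMP-cryptate added; 1hr RT; 665/615 nm read.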

Assay [17] has the same target. The assay is described as follows: Adrenergic beta2 receptor (ADRB2) small molecule agonists, cell-based qHTS assay (AID 1963593).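 Also: CHO cells stably overexpressing human ADRB2.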 A digest of the protocol: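 CHO cells stably over-expressing ADRB2 were plated overnight at 37C, then dosed with compounds plus a stimulation mix containing 100uM IBMX and 25uM Ro-20-1724 for 0.5hr at room temperature. cAMP was measured by HTRF competition, 1hr.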

Assay [18] addresses D(2) dopamine receptor (Homo sapiens) (UniProt P14416). The assay is described as follows: Dopamine D2 receptor (DRD2) small molecule agonists, cell-based qHTS assay (AID 1963594). Also: nearly all actives have a fitted effect of over 35% in size. A digest of the protocol:
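HEK293 cells stably expressing human DRD2, pre-treated with PDE inhibitor Ro20-1724 (0.1 mM final) and compound 10 min at room temperature, then stimulated with NKH477 (200nM […]) for 30 min. cAMP read by HTRF (665/620 nm).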

Assay [19] in a line: p53 small molecule agonists, cell-based qHTS assay (AID 1963582; active = well fitted activation curve with a large enough effect in the signal ratio in the repeat runs, not every such curve was filed as active; the % refers to the signal ratio). A digest of the protocol: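 In this cell-based concentration-response screen, a p53 response element drives beta-lactamase; cells received DMSO-borne compounds after 5 h culture and were incubated a further 16 h before FRET substrate development.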
The target in assay [20] is D(2) dopamine receptor (Homo sapiens) (UniProt P14416). The assay is described as follows: Dopamine D2 receptor (DRD2) small molecule antagonists, cell-based qHTS assay (AID 1963595; active = well fitted inhibition curve with a large enough effect in the signal ratio in the repeat runs, with a control signal flat; the % refers to the signal ratio). A digest of the protocol: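 Cells were plated and grown for 24 h at 37 °C. Ro20-1724 (0.1 mM final) went in first, then compound for 10 min. NKH477 (200 nM) with quinpirole (12 nM) followed for 30 min at RT, then HTRF detection reagents for 1 h.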
Sequence of D(2) dopamine receptor (Homo sapiens) (P14416 whole entry, looked up): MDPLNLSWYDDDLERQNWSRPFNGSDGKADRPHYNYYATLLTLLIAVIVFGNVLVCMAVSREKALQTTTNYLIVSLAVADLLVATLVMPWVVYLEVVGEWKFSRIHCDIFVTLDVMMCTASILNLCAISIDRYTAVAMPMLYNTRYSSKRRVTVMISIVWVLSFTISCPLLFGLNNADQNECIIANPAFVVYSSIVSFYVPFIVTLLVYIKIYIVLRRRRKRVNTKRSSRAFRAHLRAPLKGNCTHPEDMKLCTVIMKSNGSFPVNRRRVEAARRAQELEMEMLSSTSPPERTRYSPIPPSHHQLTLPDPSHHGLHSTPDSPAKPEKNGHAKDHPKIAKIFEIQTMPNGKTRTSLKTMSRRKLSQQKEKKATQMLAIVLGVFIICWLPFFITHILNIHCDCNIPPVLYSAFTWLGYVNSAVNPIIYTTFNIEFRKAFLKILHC

SMILES strings stand for the structures. Values without a mark were called inactive. Inconclusive results are not listed. Active and inactive are the calls of the source. Unless noted, calls follow the shape of the full dose curve.

Sequence of Gonadotropin-releasing hormone receptor (Homo sapiens) (P30968 whole entry, looked up): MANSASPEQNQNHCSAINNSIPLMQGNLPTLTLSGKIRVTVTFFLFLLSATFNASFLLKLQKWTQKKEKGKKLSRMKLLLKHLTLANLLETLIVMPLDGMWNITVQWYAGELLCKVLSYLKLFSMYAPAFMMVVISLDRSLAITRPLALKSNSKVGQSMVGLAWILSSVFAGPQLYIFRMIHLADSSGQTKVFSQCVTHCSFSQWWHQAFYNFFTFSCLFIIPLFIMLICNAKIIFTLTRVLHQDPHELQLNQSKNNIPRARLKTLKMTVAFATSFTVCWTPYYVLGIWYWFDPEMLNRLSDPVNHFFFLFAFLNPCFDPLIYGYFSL
Sequence of Beta-2 adrenergic receptor (Homo sapiens) (P07550 whole entry, looked up): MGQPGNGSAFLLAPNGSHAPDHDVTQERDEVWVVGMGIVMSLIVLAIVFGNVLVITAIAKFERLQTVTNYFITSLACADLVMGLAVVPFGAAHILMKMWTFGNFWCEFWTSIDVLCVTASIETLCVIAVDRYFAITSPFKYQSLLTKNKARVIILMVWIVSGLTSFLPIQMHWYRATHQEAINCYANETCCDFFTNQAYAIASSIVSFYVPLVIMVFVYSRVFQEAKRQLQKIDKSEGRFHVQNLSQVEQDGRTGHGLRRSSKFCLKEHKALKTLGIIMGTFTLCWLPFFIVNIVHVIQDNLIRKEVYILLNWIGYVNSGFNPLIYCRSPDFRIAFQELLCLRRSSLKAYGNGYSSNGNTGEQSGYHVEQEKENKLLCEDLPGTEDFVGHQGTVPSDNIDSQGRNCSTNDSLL
Sequence of 5-hydroxytryptamine receptor 2A (Homo sapiens) (P28223 whole entry, looked up): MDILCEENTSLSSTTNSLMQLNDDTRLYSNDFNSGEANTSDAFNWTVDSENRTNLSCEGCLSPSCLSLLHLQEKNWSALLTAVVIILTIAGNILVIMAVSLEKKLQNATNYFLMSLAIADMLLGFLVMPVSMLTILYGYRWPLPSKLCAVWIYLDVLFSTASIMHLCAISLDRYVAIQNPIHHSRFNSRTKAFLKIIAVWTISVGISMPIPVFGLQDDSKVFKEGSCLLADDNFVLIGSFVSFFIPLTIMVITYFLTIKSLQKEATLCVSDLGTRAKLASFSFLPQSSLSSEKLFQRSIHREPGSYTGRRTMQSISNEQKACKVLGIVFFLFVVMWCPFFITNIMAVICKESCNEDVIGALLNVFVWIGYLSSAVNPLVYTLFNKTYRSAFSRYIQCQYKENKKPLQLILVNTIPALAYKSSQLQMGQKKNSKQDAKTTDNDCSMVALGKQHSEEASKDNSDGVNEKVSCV

Regarding `Cc1ccc2ccccc2n1`, the Potency result in assay [1], in assay [2], in assay [3], in assay [6], in assay [7] and in [8] was “inactive” throughout. For the same molecule, the Potency entry in assay [9], in assay [10], in assay [11], in [12], in assay [13] and in assay [14] was “inactive” throughout. The Potency entry in assay [15], in [16], in [17] and in assay [18] was “inactive” in each case. In addition, the result in assay [4] and in [5] was inactive.

Regarding `CC(=O)[C@@]1(O)CC[C@H]2[C@@H]3C[C@H](C)C4=CC(=O)CC[C@]4(C)[C@H]3CC[C@@]21C`, the Potency result in assay [1], in assay [2], in [3], in assay [6], in assay [7] and in assay [8] was “inactive” each time. In addition, the Potency result in [9], in assay [10], in assay [19], in assay [18] and in [20] was “inactive” each time. Further, the result in assay [4] and in [5] was inactive.

With `CCOC(=O)/C=C/C(=O)O`, the Potency entry in [1], in assay [3], in assay [6], in [7], in assay [8] and in assay [9] was “inactive” in each case. Further, the Potency entry in assay [10], in [11], in assay [12], in assay [13], in assay [14] and in assay [15] was “inactive” each time. The Potency entry in [16], in assay [17] and in assay [18] was “inactive” in each case. The Potency in assay [2] is 61.1 µM (active). Also, the result in assay [4] and in assay [5] was inactive.

As to `Cc1ccnc(NS(=O)(=O)c2ccc(N)cc2)n1`, the Potency result in assay [1], in assay [2], in assay [3], in assay [6], in assay [7] and in [8] was “inactive” in each case. Also, the Potency result in [9], in [10], in [19], in [14], in assay [15] and in assay [20] was “inactive” in each case. For the same molecule, the result in assay [4] and in assay [5] was inactive.

As for `CN(C[C@@H](CC[N+]12CCC(C3CCCCC3)(CC1)CC2)c1ccc(Cl)c(Cl)c1)C(=O)c1cc(C(F)(F)F)cc(C(F)(F)F)c1`, the Potency in assay [1] is 61.1 µM (active); in [2], 24.3 µM (active); in [8], 36.3 µM (active); in assay [9], 40.8 µM (active). Besides, the Potency entry in [3], in assay [6], in [7], in assay [10], in [11] and in assay [12] was “inactive” throughout. Moreover, in [13], the Potency entry is “inactive”. Also, the outcome in assay [4] and in [5] was inactive.

Turning to `CC(C)NNC(=O)c1ccncc1`, the Potency result in assay [1], in assay [2], in assay [3], in assay [6], in assay [7] and in [8] was “inactive” each time. In addition, the Potency result in [9], in assay [10], in assay [19], in [14], in [15] and in assay [17] was “inactive” each time. Moreover, the Potency entry in [18] and in assay [20] was “inactive” each time. The result in [4] and in [5] was inactive.

Consider `O=C1OCCN1/N=C/c1ccc([N+](=O)[O-])o1`, for which the Potency entry in assay [1], in assay [2], in [3], in [6], in assay [7] and in assay [8] was “inactive” throughout. The Potency entry in assay [9], in [10], in assay [19], in [16], in assay [17] and in assay [20] was “inactive” each time. The result in [4] and in [5] was inactive.

Consider `Cc1ccccc1N1C(=O)c2cc(S(N)(=O)=O)c(Cl)cc2NC1C` (centres undefined), for which the Potency entry in [1], in assay [2], in assay [3], in assay [6], in [7] and in assay [8] was “inactive” in each case. Moreover, the Potency result in assay [9], in assay [10], in [19], in [16] and in assay [20] was “inactive” in each case. Further, the result in [4] and in [5] was inactive.
